Inconclusive results are not listed. Where a structure was tested more than once in an assay, its records may differ in their call. Calls of active or inactive are those of the source. The calls were made as follows, unless noted: active = hit-call score of the fitted dose curve at least 0.9, where 1 is the maximum; inconclusive = response in the unintended direction; inactive = score below 0.9.

Usually AC50 stands for the concentration giving half of the maximal activity seen.

Read-out in one test: UDP glucuronosyltransferase (UGT1A6), UGT1A6 (gene 54578)
As to the kind of experiment: LTEA_HepaRG_UGT1A6: Life Technologies and Expression Analysis (LTEA) Assay for UDP glucuronosyltransferase (UGT1A6) using HepaRG (AID 2283539; active = hit-call score of the fitted dose curve at least 0.9, where 1 is the maximum; inactive = score below 0.9). The following applies: mRNA level, 48 h; actives raise or lower the signal. In a few lines: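 Differentiated HepaRG cells, ~100,000/well, were exposed for 48 h in serum-free induction medium with 0.5% DMSO to 8-point half-log series topping at 100 uM, in duplicate. mRNA measured by Fluidigm TaqMan qRT-PCR, normalized to ACTB, GAPDH and POLR2A.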
Regarding `ClCCOCCCl`, the call was inactive.
On the same count and under the same terms, to `c1ccc(N=Nc2ccccc2)cc1` belongs “inactive”; to `[As]#[In]`, “inactive”.
Still for that read-out and setting: in the case of `COC(=O)c1ccccc1N` it was “inactive”.
Same read-out and setting: in the case of `Clc1ccc(C(c2ccc(Cl)cc2)C(Cl)Cl)cc1` it was “inactive”.
Regarding `c1ccc(NNc2ccccc2)cc1`, the compound was called inactive.
The same measure, in the same setting: to `CN(C)c1ccc(C(=O)c2ccc(N(C)C)cc2)cc1` belongs “inactive”.
On to `Cc1ccc(N)cc1`, for which the call was inactive.
Same read-out and setting: in the case of `CC(O)CCO` (centres undefined) it was “inactive”.
Same read-out and setting: in the case of `CCCCCCCCCCCCCN1CC(C)OC(C)C1` (centres undefined) it was “inactive”; in that of `Cc1ccc([N+](=O)[O-])cc1`, “inactive”.

Read-out in a further test: X-box binding protein 1 (XBP1), XBP1 (gene 7494)
As to the kind of experiment: LTEA_HepaRG_XBP1: Life Technologies and Expression Analysis (LTEA) Assay for X-box binding protein 1 (XBP1) using HepaRG (AID 2283540; active = hit-call score of the fitted dose curve at least 0.9, where 1 is the maximum; inactive = score below 0.9). The following applies: mRNA level, 48 h; actives raise or lower the signal. In a few lines: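 Differentiated human HepaRG cells in serum-free induction medium exposed 48 h in duplicate to eight half-log concentrations up to 100 uM in 0.5% DMSO. XBP1 mRNA measured by Fluidigm TaqMan qRT-PCR, normalized to ACTB, GAPDH, POLR2A; bidirectional fitting against DMSO.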
For the compound `ClCCOCCCl`, the result was inactive.
Same read-out and setting: in the case of `c1ccc(N=Nc2ccccc2)cc1` it was “inactive”; in that of `Clc1ccc(C(c2ccc(Cl)cc2)C(Cl)(Cl)Cl)cc1`, “inactive”.
Same read-out and setting: to `[As]#[In]` belongs “inactive”; to `O=Cc1ccco1`, “inactive”.
On the same count and under the same terms, to `Nc1cc(Cl)cc(C(=O)O)c1Cl` belongs “inactive”; to `Nc1ccc(Oc2ccc(N)cc2)cc1`, “inactive”; to `O=C1CCCO1`, “inactive”.
For `COC(=O)c1ccccc1N`, the compound was classed as inactive.
Take `CCNS(=O)(=O)C(F)(F)C(F)(F)C(F)(F)C(F)(F)C(F)(F)C(F)(F)C(F)(F)C(F)(F)F`: the AC50 is 48.2 µM (active).
Consider `Clc1ccc(C(c2ccc(Cl)cc2)C(Cl)Cl)cc1`, for which the compound was called inactive.
As for `c1ccc2c(c1)-c1cccc3cccc-2c13`, the compound was called inactive.
The same measure, in the same setting: in the case of `C1=Cc2cccc3cccc1c23` it was “inactive”; in that of `c1ccc2c(c1)oc1ccccc12`, “inactive”.
The same measure, in the same setting: in the case of `CCC[CH2][Sn]([Cl])([CH2]CCC)[CH2]CCC` it was “inactive”.
On to `CC(C)(O)c1cnn2c(-c3ccc(F)c(-c4c(F)cccc4C#N)c3)cnc2n1`, for which the outcome was inactive.
Still for that read-out and setting: to `c1ccc(NNc2ccccc2)cc1` belongs “inactive”; to `CN(C)c1ccc(C(=O)c2ccc(N(C)C)cc2)cc1`, “inactive”.
Same read-out and setting: to `CCCCC(CC)COC(=O)c1ccc(C(=O)OCC(CC)CCCC)c(C(=O)OCC(CC)CCCC)c1` (centres undefined) belongs “inactive”; to `CN(C)C(=O)Nc1ccc(Cl)cc1`, “inactive”.
For the compound `Cc1ccc(N)cc1`, the compound was classed as inactive.
On the same count and under the same terms, in the case of `Nc1ccc([N+](=O)[O-])cc1` it was “inactive”; in that of `CC(O)CCO` (centres undefined), “inactive”; in that of `Oc1ccc2ccc3cccc4ccc1c2c34`, “inactive”.
On the same count and under the same terms, to `CCCCCCCCCCCCCN1CC(C)OC(C)C1` (centres undefined) belongs “inactive”; to `C[N+](C)(C)CC1CO1` (centres undefined), “inactive”.
On the same count and under the same terms, to `Cc1ccc([N+](=O)[O-])cc1` belongs “inactive”.

Read-out in a further test: not listed separately
As to the kind of experiment: LTEA_HepaRG_LDH_cytotoxicity: Cytotoxicity Assessment in the Life Technologies and Expression Analysis (LTEA) Assay (AID 2283563).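 As to AC50: LDH activity released into spent culture medium as a marker of cell death.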
Details: not given
Summed up:
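Differentiated HepaRG cells in serum-free induction medium, exposed 48 h in duplicate to 8 half-log concentrations up to 100 uM in 0.5% DMSO. Cytotoxicity from LDH measured in spent medium, fit relative to DMSO.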
Regarding `ClCCOCCCl`, the call was inactive.
Same read-out and setting: to `c1ccc(N=Nc2ccccc2)cc1` belongs “inactive”.
As for `Clc1ccc(C(c2ccc(Cl)cc2)C(Cl)(Cl)Cl)cc1`, the AC50 was 72.3 µM (active).
For `[As]#[In]`, the result was inactive.
The same measure, in the same setting: to `Nc1cc(Cl)cc(C(=O)O)c1Cl` belongs “inactive”; to `Nc1ccc(Oc2ccc(N)cc2)cc1`, “inactive”; to `O=C1CCCO1`, “inactive”.
Same read-out and setting: to `CC(C)N(Cc1ccccc1)C(=O)C(C)(C)C` belongs “inactive”; to `COC(=O)c1ccccc1N`, “inactive”.
The same measure, in the same setting: to `CCNS(=O)(=O)C(F)(F)C(F)(F)C(F)(F)C(F)(F)C(F)(F)C(F)(F)C(F)(F)C(F)(F)F` belongs “inactive”; to `Clc1ccc(C(c2ccc(Cl)cc2)C(Cl)Cl)cc1`, “inactive”; to `C1=Cc2cccc3cccc1c23`, “inactive”.
On to `c1ccc2c(c1)oc1ccccc12`, for which the result was inactive.
In the case of `CCC[CH2][Sn]([Cl])([CH2]CCC)[CH2]CCC`, the AC50 is 2.98 µM (active).
Take `CC(C)(O)c1cnn2c(-c3ccc(F)c(-c4c(F)cccc4C#N)c3)cnc2n1`: the result was inactive.
The same measure, in the same setting: to `c1ccc(NNc2ccccc2)cc1` belongs “inactive”; to `CN(C)c1ccc(C(=O)c2ccc(N(C)C)cc2)cc1`, “inactive”; to `CCCCC(CC)COC(=O)c1ccc(C(=O)OCC(CC)CCCC)c(C(=O)OCC(CC)CCCC)c1` (centres undefined), “inactive”.
Consider `CN(C)C(=O)Nc1ccc(Cl)cc1`, for which the compound was called inactive.
Still for that read-out and setting: in the case of `Cc1ccc(N)cc1` it was “inactive”; in that of `Nc1ccc([N+](=O)[O-])cc1`, “inactive”; in that of `CC(O)CCO` (centres undefined), “inactive”.
On to `Oc1ccc2ccc3cccc4ccc1c2c34`, for which the outcome was inactive.
Regarding `CCCCCCCCCCCCCN1CC(C)OC(C)C1` (centres undefined), the compound was classed as inactive.
For the compound `C[N+](C)(C)CC1CO1` (centres undefined), the call was inactive.
The same measure, in the same setting: in the case of `Cc1ccc([N+](=O)[O-])cc1` it was “inactive”.

Tested on in the next test: not listed separately
As to the kind of experiment: ATG_XTT_Cytotoxicity: Cytotoxicity Assessment in the Attagene TRANS-FACTORIAL HepG2 Assay (AID 2283584).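 As to AC50: XTT signal for cell number as viability in transfected HepG2 cells; cells exposed to compound for 24 h before reading; active means loss of viability signal versus DMSO baseline.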
Details: not given
In a few lines:
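HepG2 cells transiently transfected with GAL4-UAS multiple reporter units, dosed 24 h; cytotoxicity read by XTT as loss of signal versus DMSO baseline.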
In the case of `ClCCOCCCl`, the outcome was inactive.
The same measure, in the same setting: to `Clc1ccc(C(c2ccc(Cl)cc2)C(Cl)(Cl)Cl)cc1` belongs “inactive”.
Regarding `Nc1cc(Cl)cc(C(=O)O)c1Cl`, the call was inactive.
Same read-out and setting: to `Nc1ccc(Oc2ccc(N)cc2)cc1` belongs “inactive”; to `O=C1CCCO1`, “inactive”; to `CC(C)N(Cc1ccccc1)C(=O)C(C)(C)C`, “inactive”.
Still for that read-out and setting: to `COC(=O)c1ccccc1N` belongs “inactive”; to `Clc1ccc(C(c2ccc(Cl)cc2)C(Cl)Cl)cc1`, “inactive”; to `c1ccc2c(c1)-c1cccc3cccc-2c13`, “inactive”.
For the compound `C1=Cc2cccc3cccc1c23`, the compound was called inactive.
Regarding `CCC[CH2][Sn]([Cl])([CH2]CCC)[CH2]CCC`, the AC50 was 1.8 µM (active) and the outcome was inactive.
Consider `c1ccc(NNc2ccccc2)cc1`, for which the outcome was inactive.
Same read-out and setting: in the case of `CN(C)c1ccc(C(=O)c2ccc(N(C)C)cc2)cc1` it was “inactive”; in that of `CCCCC(CC)COC(=O)c1ccc(C(=O)OCC(CC)CCCC)c(C(=O)OCC(CC)CCCC)c1` (centres undefined), “inactive”.
Take `CN(C)C(=O)Nc1ccc(Cl)cc1`: the compound was called inactive.
On the same count and under the same terms, to `Nc1ccc([N+](=O)[O-])cc1` belongs “inactive”; to `Oc1ccc2ccc3cccc4ccc1c2c34`, “inactive”; to `C[N+](C)(C)CC1CO1` (centres undefined), “inactive”.
For the compound `Cc1ccc([N+](=O)[O-])cc1`, the call was inactive.

The values above are taken from PubChem BioAssay (EPA / NIEHS).
